Source: PubChem BioAssay AID1117319 (Southern Research Institute, 2015)
Hit rate of the full screen: of about 260,000 compounds, about 1,500 (0.58%) were called active. About 5% were inconclusive and are not listed.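 How the source made its calls: active means inhibition above a set limit at one or more doses, reproduced on every date tested; inconclusive means results disagree between test dates, or hit never tested in dose response; inactive means the rest.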 Only a sample is shown. Potency and affinity values are given separately.

Each molecule was assayed against Virion infectivity factor (Human immunodeficiency virus type 1 group M subtype B (isolate BH10)) + Virion infectivity factor (Human immunodeficiency virus type 1 group M subtype B (isolate BRU/LAI)) + Virion infectivity factor (Human immunodeficiency virus type 1 group M subtype B (isolate PCV12)) + Virion infectivity factor (Human immunodeficiency virus type 1 group M subtype B (isolate HXB2)) + DNA dC->dU-editing enzyme APOBEC-3G (Homo sapiens) (UniProt P69720+P69721+P69722+P69723+Q9HC16) (assay: inhibitors of Vif binding to APOBEC3G peptide, primary screen, biochemical, TR-FRET, GST-Vif 1-94, biotin-A3G peptide, dose response retest (AID 1117319;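 further: Vif residues 1-94 fused to GST binding biotinylated APOBEC3G peptide 110-148; 0% = full assay without inhibitor and 100% = GST in place of GST-Vif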)). Settings: hits give high values.

inhibition, inactive:
CC(=O)c1ccc(N2CCN(c3ccc(C(N)=O)cc3[N+](=O)[O-])CC2)cc1 15.8%, COc1ccc(N2CCN(c3ccc(C(N)=O)cc3[N+](=O)[O-])CC2)cc1 -3.87%, O=C(OCc1ccco1)c1cccnc1 -2.16%, Cc1ccc(Cc2c(-c3ccccc3)nc3cc(C)ccn23)cc1 -4.74%, CCC(=O)Nc1nnc(Sc2ccc(N(C)C)cc2)s1 2.99%, CCCC(=O)Nc1nnc(Sc2ccc(N(C)C)cc2)s1 2.88%, COCCSc1nnc(NC(=O)COC)s1 -0.26%, O=C1c2cccnc2C(Nc2ccccc2Br)N1Cc1ccco1 (stereo not given) 9.8%, O=C1c2cccnc2C(Nc2cccc(F)c2)N1Cc1ccco1 (stereo not given) -1.27%, Cc1cc(C(=O)COC(=O)c2ccc[nH]c2=O)c(C)n1C1CC1 13%, NC(=S)NNC(=O)c1cc(C(F)(F)F)cc(C(F)(F)F)c1 1.55%, Cc1ccc2[nH]cc(S(=O)(=O)c3ccc(C(C)C)cc3)c(=O)c2c1 -10.1%, CN(Cc1ccno1)C(=O)CC1C(=O)NCCN1CC(c1ccccc1)c1ccccc1 (stereo not given) -5.42%, Cc1ccc(NCN2C(=O)C3C4C=CC(C4)C3C2=O)cc1 (stereo not given) 6.77%, O=C1C2C3C=CC(C3)C2C(=O)N1CNc1ccccc1 (stereo not given) 2.49%, Cc1ccc(NC(=O)CSc2nc(C)c(C)c(C)n2)c([N+](=O)[O-])c1 -0.85%, CCOC(=O)C1=C(C)N=C(/N=C/N(C)C)SC1c1ccccc1 (stereo not given) 18.8%, O=C(O)CCc1ccc(-c2ccccc2)n1CC(=O)O 6.57%, COc1ccccc1NC(=O)Cn1c(CCC(=O)O)ccc1-c1ccccc1 -8.03%, O=S(=O)(Nc1ccc2c(c1)OCCO2)c1ccc2oc3ccccc3c2c1 -4.26%, Cc1ccc(C(=O)Nn2c(O)c(C=C3N=c4ccccc4=N3)sc2=S)cc1 0.29%, O=C(CCNC(=O)N1CC(=O)Nc2ccccc21)NCc1ccccc1Cl 2.33%, COCCN1CC(C(=O)NCc2ncccc2C)CCC1=O (stereo not given) 0.7%, O=c1oc2ccc([N+](=O)[O-])cc2c(N2CCOCC2)c1[N+](=O)[O-] -2.71%, COC(=O)Cc1cc(=O)n(-c2ccccc2)[nH]1 20.8%, COc1ccc(-c2cc(=O)n(-c3nc4ccccc4[nH]3)[nH]2)cc1 10.5%, COCCSc1nc2c(c(=O)[nH]c(=O)n2C)n1CCC(C)C 2.86%, Cc1ccc(N(CCO)C(=S)Nc2ccccc2)cc1 1.36%, O=C(c1cc(-c2ccccc2)nn1-c1ccccc1)N1CCN(S(=O)(=O)c2ccc(F)cc2)CC1 -4.9%, CCOC(=O)c1c(C)oc2c1c(C=NCCO)c(O)c1ccccc12 14.7%, CCOC(=O)c1c(C)oc2c1c(C=NCC1CCCO1)c(O)c1ccccc12 (stereo not given) 25.6%, CNS(=O)(=O)c1cccc(C(=O)OCC(=O)c2ccc3[nH]c(=O)[nH]c3c2)c1 4.94%, COc1ccccc1NC(=S)NC(NC(C)=O)C(Cl)(Cl)Cl (stereo not given) -2.68%, O=C(CCC(=O)N1CCN(c2ccccc2F)CC1)c1ccc(F)cc1 0.58%, Cc1cccn2c(=O)nc(SCC(=O)N3CCCCC3)nc12 -0.7%, Cc1cc(=O)n2nc(-c3ccc(C(F)(F)F)cc3)sc2n1 0.75%, CCN(CC)S(=O)(=O)c1ccc(/C=C/C(=O)Nc2ccccc2N2CCOCC2)cc1 28.5%, CCOc1ccc(/C=C/C(=O)Nc2ccc(N3CCOCC3)cc2)cc1 3.96%, CCNC(=O)COC(=O)c1ccc(S(=O)(=O)N2CCCCCC2)cc1 -4.99%, CC(C)Cc1cc(C(=O)N2CCC(N3CCC(C(=O)N4CCOCC4)CC3)CC2)n[nH]1 12.3%, CCCCN(C)C(=O)c1nc2ccccn2c1CN1CCN(c2ccccn2)CC1 -11.9%, COCCn1nnnc1C(c1cc2cc(C)ccc2[nH]c1=O)N1CCc2ccccc21 (stereo not given) 17%, Cc1cc(NC(=O)CSc2nnc(Cc3cccn3C)n2CCc2ccccc2)no1 24.2%, CC1(C)Cc2cccc(OCC(=O)OCc3nnc(-c4ccccc4)o3)c2O1 -2.78%, C/C(=N\NC(=O)Cc1cccn1C)c1ccco1 20.2%, CC(/C=N/NC(=O)Cc1cccs1)=C\c1ccco1 12.2%, CC(=O)Nc1ccc2c(c1)nc(C)n2-c1ccccc1 -9.18%, O=C1CC(c2ccc(O)cc2)Oc2cc(O)cc(O)c21 (stereo not given) 10.3%, O=C1C[C@@H](c2ccc(O)cc2)Oc2cc(O)cc(O)c21 2.93%, Cc1n[nH]c(C)c1S(=O)(=O)N(C)Cc1ccco1 0%, CCC(=O)c1ccc(OCC(=O)OCC(=O)N2c3ccccc3NC(=O)C2(C)C)cc1 0.69%, Cc1noc(C)c1COc1ccc(C(=O)OCC(=O)N2CC(=O)Nc3ccccc32)cc1 2.4%, CS(=O)(=O)N(CC(=O)N1CCCCCC1)c1ccc2c(c1)OCCO2 0.11%, CCC(=O)Nc1nc2ccc([N+](=O)[O-])cc2s1 1.71%, COc1ccc(C)cc1NC(=O)NCc1ccc(F)cc1 7.92%, COc1ccc(OC)c(NC(=O)NCc2cccnc2)c1 -1.39%, O=C(CCNC(=O)c1ccc(Cl)cc1)NCc1ccccc1Cl -1.5%, COc1cccc(-c2c3c([nH]c(=O)c2C#N)CCc2cc(OC)ccc2-3)c1 -2.14%, CCCCN1CC(COCc2ccccc2)Oc2cc(Br)ccc2S1(=O)=O (stereo not given) -3.27%, CCC(C(=O)OCC(=O)Nc1ccc(C(N)=O)cc1)c1ccccc1 (stereo not given) -11.4%, CCC(C(=O)OCC(=O)Nc1ccc(F)cc1)c1ccccc1 (stereo not given) 11.7%, CCSc1nnc(NC(=O)[C@@H](NC(=O)c2ccccc2F)C(C)C)s1 -8.51%, Cc1c(Cl)ccc2c1NC(=O)[C@]21[C@@H]2C(=O)N(Cc3ccccc3)C(=O)[C@@H]2[C@@H]2CCCN21 2.38%, Cc1cc(Cl)c2c(c1)[C@]1(C(=O)N2)[C@@H]2C(=O)N(Cc3ccccc3)C(=O)[C@@H]2[C@@H]2CCCN21 28.3%, O=C(Cc1n[nH]c(=O)c2ccccc12)OCC(=O)c1ccc(F)c(F)c1 -13.4%, Cc1cc(NC(=O)Nc2ccc(F)cc2F)n(C)n1 -0.16%, C#CCN(C[C@H]1[C@H](OC(=O)Nc2c(C)noc2C)[C@H](OC(=O)Nc2c(C)noc2C)C[C@@H](C(=O)OC)[C@H]1C(=O)OC)S(=O)(=O)c1ccc(C)cc1 1.23%, COc1ccccc1C(=O)N(CCN(C)C)c1nc2cc(C)cc(C)c2s1 -1.26%, Cc1c(Cl)cnc(NC(=O)COC(=O)/C=C/c2ccco2)c1Cl 19.7%, Cc1nc(NC(=O)COC(=O)/C=C/c2ccco2)c(Cl)cc1Cl 20.2%, CCC1CCCCN1C(=O)CSc1nnc(N)s1 (stereo not given) -4.63%, O=C(NCC(c1ccco1)N1CCc2ccccc2C1)c1ccc(F)cc1 (stereo not given) -9.45%, O=C(/C=C/c1ccco1)NCCc1ccccc1 0.33%, COc1ccc(CCNC(=O)/C=C/C(=O)O)cc1 14.3%, CC1(C)Cc2nc3sc(C(=O)NCCCO)c(N)c3cc2CS1 -0.06%, CCC1(C)Cc2nc3sc(C(=O)O)c(N)c3cc2CO1 (stereo not given) 32.8%, COc1ccc(-c2ccc3c(c2)C2CC3CCN2C(=O)C(C)(C)C)cc1 (stereo not given) -6.26%, COc1ccc(Cc2nnc(SCC(=O)NC(C)c3ccccc3)o2)cc1 (stereo not given) 8.9%, CCOC(=O)C1(C)NC(c2ccco2)C2C(=O)N(C)C(=O)C21 (stereo not given) 2.73%, CCOC(=O)C1(CC)NC(c2ccco2)C2C(=O)N(CC)C(=O)C21 (stereo not given) 0.75%, CCOc1ccccc1NC(=O)c1cc2ccccc2oc1=O 5.96%, O=c1[nH][nH]cc1C=Nc1ccccc1O 1.21%, O=C(Nc1ccccc1)c1ccccc1N=Cc1ccccc1O -0.3%, Cc1cccc(NC(=O)Cn2cnc3c(oc4ccccc43)c2=O)c1 4.28%, CCCCn1c(SCC(N)=O)nnc1-c1ccco1 3.37%, c1ccc(OCCCCN2CCOCC2)cc1 16.5%, CCOC(=O)N1CC=C2C(C#N)=C(N)C(C#N)(C#N)[C@H](c3ccsc3)[C@H]2C1 9.32%, CC(C)(C)OC(=O)N1CC=C2C(C#N)=C(N)C(C#N)(C#N)C(c3cccs3)C2C1 (stereo not given) 5.47%, CC1CCN(c2nnc(NC(=O)Cn3c(=O)oc4ccccc43)s2)CC1 4.48%, COC(=O)c1c(S(=O)(=O)N2CCOCC2)c(C)n(C)c1C 2.63%, Cc1cn([C@H]2C[C@H](O)[C@@H](CNCc3ccccc3)O2)c(=O)[nH]c1=O -4.57%, CC1CN(C(=O)c2ccn(C)n2)CC(C)O1 (stereo not given) -6.54%, CC(c1ccccc1)C1CC(=O)N(Cc2ccco2)C1=O (stereo not given) 1.07%, O=C1CS/C(=N/N=C/c2ccco2)N1Cc1ccc(F)cc1 10.9%, CC1S/C(=N/N=C/c2ccco2)N(Cc2ccc(F)cc2)C1=O (stereo not given) 2.84%, O=C(CN1C(=O)C(=O)N(Cc2ccco2)C1=O)NC1CCCCC1 10.2%, CC1S/C(=N/N=C/c2ccco2)N(Cc2ccccc2)C1=O (stereo not given) 4.75%, O=C(CN1CCN(Cc2ccccc2)CC1)N/N=C\C=C/c1ccco1 29.4%, O=C1c2ccccc2C(=O)N1Cc1ccco1 6.23%, O=C1C2C3CCC(C3)C2C(=O)N1Cc1ccco1 (stereo not given) -17.6%
